Screen size: about 1,000 compounds; about 570 (57%) were called active. How the calls were made is not given here. So high a share suggests a set chosen from earlier hits. The list is a sample of the results.
molecular target: Potassium voltage-gated channel subfamily KQT member 2 (Rattus norvegicus) (UniProt O88943); assay: blockers of KCNQ2 thallium flux – cell-based, confirmation (AID 493025); details: KCNQ2-expressing cells, at 10 µM; activity change, negative = inhibition: hits give low values; outcome: inhibition;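 on activity change, negative = inhibition: 0% = vehicle wells and values are ratio percent relative to vehicle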
Sequence (O88943 whole entry, looked up): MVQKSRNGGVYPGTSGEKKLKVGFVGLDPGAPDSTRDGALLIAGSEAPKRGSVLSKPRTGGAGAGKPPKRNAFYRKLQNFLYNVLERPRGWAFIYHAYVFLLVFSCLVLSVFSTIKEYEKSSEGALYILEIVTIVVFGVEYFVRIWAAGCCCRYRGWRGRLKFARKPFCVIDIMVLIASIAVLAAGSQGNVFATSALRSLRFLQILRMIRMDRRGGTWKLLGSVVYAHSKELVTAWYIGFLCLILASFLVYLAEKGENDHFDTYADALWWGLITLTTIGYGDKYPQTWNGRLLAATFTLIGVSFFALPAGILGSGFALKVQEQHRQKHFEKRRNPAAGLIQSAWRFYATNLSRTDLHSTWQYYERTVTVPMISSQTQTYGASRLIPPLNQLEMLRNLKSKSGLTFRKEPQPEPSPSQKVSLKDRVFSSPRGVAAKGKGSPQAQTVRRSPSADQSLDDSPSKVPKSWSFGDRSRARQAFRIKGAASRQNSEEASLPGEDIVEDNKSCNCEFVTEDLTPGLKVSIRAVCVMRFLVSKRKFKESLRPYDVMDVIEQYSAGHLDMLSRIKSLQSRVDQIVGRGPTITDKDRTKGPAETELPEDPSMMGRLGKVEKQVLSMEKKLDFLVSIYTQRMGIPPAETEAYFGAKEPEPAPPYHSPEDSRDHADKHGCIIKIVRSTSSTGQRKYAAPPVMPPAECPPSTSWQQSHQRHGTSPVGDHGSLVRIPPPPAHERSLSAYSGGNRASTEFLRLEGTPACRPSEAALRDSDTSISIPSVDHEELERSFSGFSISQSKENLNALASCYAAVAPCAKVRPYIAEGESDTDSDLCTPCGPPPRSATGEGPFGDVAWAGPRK

Row | SMILES | activity change, negative = inhibition
1 | Cc1nc2ccccc2c(-c2ccccc2)c1C(=O)c1ccccc1 | -31% (active)
2 | CCc1ccccc1NC(=O)/C(=C/c1ccccc1)c1ccccc1 | -33% (active)
3 | Cc1ccccc1C(=O)Nc1ccccc1Sc1ccccc1 | -26% (active)
4 | COc1cccc(COc2ccc(N(C)S(=O)(=O)c3ccccc3)cc2)c1 | inactive
5 | COc1ccc(Cl)cc1NC(=O)CN(C)Cc1ccc(OC)c(OC)c1 | inactive
6 | O=C(OCC(=O)N(CCc1ccccc1)Cc1ccccc1)c1ccccc1[N+](=O)[O-] | inactive
7 | CC(C(=O)NCC1CCCCC1)N(C)Cc1cccc(Cl)c1 (stereo unspecified) | -47% (active)
8 | CC(C)N(C(=O)CSc1nc(COc2ccccc2)nc2ccccc12)C(C)C | -42.5% (active)
9 | C=CCn1c(SCC(=O)/C(C#N)=C(\C)N)nc2sc(C)c(C)c2c1=O | inactive
10 | CC(C)[C@H](NC(=O)OCc1ccccc1)C(=O)OCc1ccccc1 | -23.5% (active)
11 | CN(Cc1ccccc1F)C(=O)C(Cc1ccccc1)NC(=O)c1ccccc1 (stereo unspecified) | -29% (active)
12 | Cc1ccc(N2C(=O)C3C(c4ccccc4)(C2=O)C3(c2ccccc2)c2ccccc2)cc1 (stereo unspecified) | inactive
13 | Cc1ccc(C(C)C)cc1OCC(=O)Nc1ccccc1N1CCCC1 | inactive
14 | Cc1ccc(C(=O)c2c(NC(=O)c3ccccc3)sc(C)c2C)cc1 | -21% (active)
15 | CCOC(=O)N1CCC(N(CCOC)C(=O)Nc2ccc(C)c(C)c2)CC1 | -33% (active)
16 | CCOC(=O)C(C)Sc1nc2ccccc2c(=O)n1CC1CCCCC1 (stereo unspecified) | -32% (active)

Row | SMILES | activity change, negative = inhibition
17 | CC(NC(=S)NNS(=O)(=O)c1ccc(C(C)(C)C)cc1)c1ccccc1 (stereo unspecified) | inactive
18 | Fc1ccc2[nH]c3c(N4CCSCC4)ncnc3c2c1 | -38.5% (active)
19 | Cc1cccc(C(=O)OC(C)C(=O)NC2CCCc3ccccc32)c1O (stereo unspecified) | -27% (active)
20 | COc1ccc(CN(C)C(C)C(=O)NC2CCCc3ccccc32)cc1 (stereo unspecified) | -19.5% (active)
21 | CCc1ccc2ncc(C(=O)c3ccccc3)c(N3CCOCC3)c2c1 | -20.5% (active)
22 | COC(=O)C1=C(C)N(C(C)c2ccccc2)C(=O)/C1=C\c1ccco1 (stereo unspecified) | -22.5% (active)
23 | CSCc1cc(N(C)C)nc(SCc2ccc(Cl)cc2Cl)n1 | -19.5% (active)
24 | Cc1ccccc1N1CCN(CC(=O)NCc2ccc(Cl)cc2)CC1 | inactive
25 | CC(C)C(NC(=O)OCc1ccccc1)C(=O)OCC(=O)N1C(C)CCCC1C (stereo unspecified) | inactive
26 | C=CS(=O)c1sc(Cl)c(N2CCOCC2)c1[N+](=O)[O-] (stereo unspecified) | -32.5% (active)
27 | O=C(Nc1ccc(Cl)c(Cl)c1)N1CC=C(c2ccccc2)CC1 | inactive
28 | CCc1ccc(-c2cc(C(=O)NCc3ccco3)c3ccccc3n2)s1 | inactive
29 | CCc1ccc(-c2nn(-c3ccccc3)cc2CSC(=N)N)cc1 | -37.5% (active)
30 | O=C(Nc1ccccc1Cl)/C(Cl)=C(\Cl)S(=O)c1ccccc1 (stereo unspecified) | -22.5% (active)
31 | Cc1ccc(C2=Nc3c(ccc4ccccc34)C(c3ccncc3)=NN2)cc1 | inactive
